# Assay results published in PubChem BioAssay (NCI).
# Compounds without any hit were thinned out: in the full panel of roughly 79,000, 15% have a hit. A number with no mark means an inactive call. Active and inactive are the calls of the source. Cut-off read from the data, not from the text of the source: active = growth inhibition above about 70%; inactive = the rest.
# Tests used:
# [1] = NCI Yeast Anticancer Drug Screen. Data for the rad52 strain (AID 147);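 note: 0% = growth of vehicle-treated control cultures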; conditions: S. cerevisiae rad52 mutant growth inhibition, active compounds read high
# How it was run: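 Yeast strain carrying a DNA damage repair alteration was exposed to test compounds. Growth inhibition was measured relative to vehicle-treated controls.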
# [2] = NCI Yeast Anticancer Drug Screen. Data for the wt1 strain (AID 149);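 note: 0% = growth of vehicle-treated wt1 cultures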; conditions: S. cerevisiae wt1 strain (SPY 50644) growth inhibition, active compounds read high
# How it was run: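 The wt1 strain was treated with compounds, and growth was compared with vehicle-treated cultures to give inhibition.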
# [3] = NCI Yeast Anticancer Drug Screen. Data for the rad50EPP+ strain (AID 151);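 note: 0% = growth of vehicle-treated control cultures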; conditions: S. cerevisiae rad50 mutant strain, active compounds read high
# How it was run: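 Yeast strain carrying rad50 alteration (rad50EPP+) exposed to compounds; growth inhibition measured relative to vehicle-treated controls.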
# [4] = NCI Yeast Anticancer Drug Screen. Data for the rad50 strain (AID 155);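 note: 0% = growth of vehicle-only cultures of the same strain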; conditions: S. cerevisiae rad50 strain growth inhibition, active compounds read high
# How it was run: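 Cells are treated with compound, grown, and their growth is then scored against vehicle-only cultures of the same repair-deficient yeast strain.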
# [5] = NCI Yeast Anticancer Drug Screen. Data for the mec2-1 strain (AID 157); conditions: S. cerevisiae mec2-1 strain, active compounds read high
# How it was run: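 mec2-1 yeast strain, carrying an alteration in DNA damage repair or cell cycle control, was exposed to compounds; growth inhibition was measured relative to vehicle-treated controls.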
# [6] = NCI Yeast Anticancer Drug Screen. Data for the rad14 strain (AID 159);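 note: 0% = growth of vehicle-treated control cultures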; conditions: S. cerevisiae rad14 strain growth inhibition, active compounds read high
# How it was run: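 Readout: yeast growth inhibition, referenced to vehicle-only cultures. Strain bears a defined alteration in DNA damage repair.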
# [7] = NCI Yeast Anticancer Drug Screen. Data for the sgs1 mgt1 strain (AID 161);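 note: 0% = growth of cultures given vehicle only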; conditions: S. cerevisiae sgs1 mgt1 strain, active compounds read high
# How it was run: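 Yeast cells carrying a defined DNA-repair defect were exposed to test compounds. Growth inhibition was measured relative to vehicle-treated controls.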
# [8] = NCI Yeast Anticancer Drug Screen. Data for the CLN2oe strain (AID 163);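 note: 0% = growth of vehicle-only control cultures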; conditions: S. cerevisiae CLN2oe strain, active compounds read high
# How it was run: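 Yeast cells carrying a defined cell-cycle control alteration were exposed to test compounds. Growth inhibition was scored against vehicle-treated control cultures.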
# [9] = NCI Yeast Anticancer Drug Screen. Data for the cln2 rad14 strain (AID 165);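 note: 0% = growth equal to vehicle treated cultures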; conditions: S. cerevisiae cln2 rad14 strain, active compounds read high
# How it was run: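 Yeast carrying cln2 and rad14 alterations (cell cycle control and DNA damage repair) were exposed to compounds. Growth inhibition was measured against vehicle-treated controls.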
# [10] = NCI Yeast Anticancer Drug Screen. Data for the bub3 strain (AID 167); conditions: S. cerevisiae bub3 mutant strain, active compounds read high
# How it was run: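 Part of a panel of yeast mutants defective in DNA damage repair or cell cycle regulation. Each strain is grown with compound, and inhibition is calculated relative to solvent-treated cultures.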
# [11] = NCI Yeast Anticancer Drug Screen. Data for the wt2 strain (AID 169);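 note: 0% = growth of vehicle-treated yeast cultures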; conditions: S. cerevisiae wt2 strain growth inhibition, active compounds read high
# How it was run: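 Yeast cells were exposed to test compounds, and growth inhibition was measured relative to vehicle-treated controls.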
# [12] = NCI Yeast Anticancer Drug Screen. Data for the mlh1 strain (AID 171);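 note: 0% = growth of vehicle-treated control cultures of the same strain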; conditions: S. cerevisiae mlh1 strain growth inhibition, active compounds read high
# How it was run: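 Yeast carrying a defined genetic alteration in DNA damage repair or cell cycle control were exposed to test compounds. Growth inhibition was measured relative to vehicle-treated controls.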
# [13] = NCI Yeast Anticancer Drug Screen. Data for the sgs1 strain (AID 173);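 note: 0% = growth of vehicle-only control cultures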; conditions: S. cerevisiae sgs1 mutant, active compounds read high
# How it was run: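 Yeast mutant strains carrying defined defects in DNA damage repair or cell cycle control were exposed to test compounds. Growth inhibition was scored against vehicle-treated controls.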
# [14] = NCI Yeast Anticancer Drug Screen. Data for the mlh1 rad18 strain (AID 175); conditions: S. cerevisiae mlh1 rad18 strain growth inhibition, active compounds read high
# How it was run: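 Growth inhibition of the yeast strain was measured after compound exposure and expressed relative to vehicle-treated controls. The strain carries defined defects in DNA damage repair.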
# [15] = NCI Yeast Anticancer Drug Screen. Data for the rad18 strain (AID 177); conditions: S. cerevisiae rad18 mutant growth inhibition, active compounds read high
# How it was run: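 Yeast carrying a defined DNA damage repair alteration were exposed to compounds. Growth inhibition was expressed relative to vehicle-treated controls.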
# [16] = at 5.0 µM (retest, dose inferred, filed as 0.5)
# [17] = at 50.0 µM (retest, dose inferred, filed as 5.0)
compound,measurement,setting,value
COP(=O)(OC)/C(=C\C1=CN(C(c2ccccc2)(c2ccccc2)c2ccccc2)CN1)NC=O,growth inhibition,[1]; at 1.2 µM,-12%
same,growth inhibition,[1]; at 3.7 µM,-15%
same,growth inhibition,[1]; at 11.0 µM,-11%
same,growth inhibition,[1]; at 33.0 µM,59%
same,growth inhibition,[1]; at 100.0 µM,96% (active)
same,growth inhibition,[2]; at 1.2 µM,12%
same,growth inhibition,[2]; at 3.7 µM,3%
same,growth inhibition,[2]; at 11.0 µM,5%
same,growth inhibition,[2]; at 33.0 µM,54%
same,growth inhibition,[2]; at 100.0 µM,96% (active)
same,growth inhibition,[3]; at 1.2 µM,2%
same,growth inhibition,[3]; at 3.7 µM,10%
same,growth inhibition,[3]; at 11.0 µM,73% (active)
same,growth inhibition,[3]; at 33.0 µM,96% (active)
same,growth inhibition,[3]; at 100.0 µM,97% (active)
same,growth inhibition,[4]; at 1.2 µM,-14%
same,growth inhibition,[4]; at 3.7 µM,-32%
same,growth inhibition,[4]; [16],2%
same,growth inhibition,[4]; at 11.0 µM,-17%
same,growth inhibition,[4]; at 33.0 µM,73% (active)
same,growth inhibition,[4]; [17],-15%
same,growth inhibition,[4]; at 50.0 µM,98% (active)
same,growth inhibition,[4]; at 100.0 µM,96% (active)
same,growth inhibition,[5]; at 1.2 µM,34%
same,growth inhibition,[5]; at 3.7 µM,13%
same,growth inhibition,[5]; [16],-10%
same,growth inhibition,[5]; at 11.0 µM,30%
same,growth inhibition,[5]; at 33.0 µM,68%
same,growth inhibition,[5]; [17],-4%
same,growth inhibition,[5]; at 50.0 µM,98.3% (active)
same,growth inhibition,[5]; at 100.0 µM,97% (active)
same,growth inhibition,[6]; at 1.2 µM,4%
same,growth inhibition,[6]; at 3.7 µM,-1%
same,growth inhibition,[6]; at 11.0 µM,-5%
same,growth inhibition,[6]; at 33.0 µM,65%
same,growth inhibition,[6]; at 100.0 µM,96% (active)
same,growth inhibition,[7]; [16],-9%
same,growth inhibition,[7]; [17],0%
same,growth inhibition,[7]; at 50.0 µM,98.3% (active)
same,growth inhibition,[8]; at 1.2 µM,3%
same,growth inhibition,[8]; at 3.7 µM,8%
same,growth inhibition,[8]; at 11.0 µM,-8%
same,growth inhibition,[8]; at 33.0 µM,25%
same,growth inhibition,[8]; at 100.0 µM,95% (active)
same,growth inhibition,[9]; [16],3%
same,growth inhibition,[9]; [17],7%
same,growth inhibition,[9]; at 50.0 µM,95.2% (active)
same,growth inhibition,[10]; at 1.2 µM,-27%
same,growth inhibition,[10]; at 3.7 µM,-41%
same,growth inhibition,[10]; [16],-7%
same,growth inhibition,[10]; at 11.0 µM,-41%
same,growth inhibition,[10]; at 33.0 µM,33%
same,growth inhibition,[10]; [17],2%
same,growth inhibition,[10]; at 50.0 µM,96.2% (active)
same,growth inhibition,[10]; at 100.0 µM,94% (active)
same,growth inhibition,[11]; at 1.2 µM,-10%
same,growth inhibition,[11]; at 3.7 µM,-13%
same,growth inhibition,[11]; at 11.0 µM,-6%
same,growth inhibition,[11]; at 33.0 µM,34%
same,growth inhibition,[11]; at 100.0 µM,96% (active)
same,growth inhibition,[12]; at 1.2 µM,1%
same,growth inhibition,[12]; at 3.7 µM,-13%
same,growth inhibition,[12]; at 11.0 µM,-8%
same,growth inhibition,[12]; at 33.0 µM,71% (active)
same,growth inhibition,[12]; at 100.0 µM,96% (active)
same,growth inhibition,[13]; at 1.2 µM,13%
same,growth inhibition,[13]; at 3.7 µM,20%
same,growth inhibition,[13]; at 11.0 µM,12%
same,growth inhibition,[13]; at 33.0 µM,79% (active)
same,growth inhibition,[13]; at 100.0 µM,97% (active)
same,growth inhibition,[14]; [16],-22%
same,growth inhibition,[14]; [17],-8%
same,growth inhibition,[14]; at 50.0 µM,97% (active)
same,growth inhibition,[15]; at 1.2 µM,-7%
same,growth inhibition,[15]; at 3.7 µM,-18%
same,growth inhibition,[15]; at 11.0 µM,-13%
same,growth inhibition,[15]; at 33.0 µM,40%
same,growth inhibition,[15]; at 100.0 µM,95% (active)
